± gives the standard deviation of the averaged measurements. Over roughly 25,000 sequences, “ln(normalized median fluorescence intensity)” has its median near 10; the highest 2% begin near 12. The list comes from a sample in which the highest values are over-represented; it also holds similar and randomly drawn sequences.
test system: PfAP2-G AP2 domain (GST-tagged); assay: gcPBM binding intensity (ln(normalized median fluorescence intensity)); higher = stronger DNA binding
In short: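 GST-tagged P. falciparum DNA-binding domains produced in E. coli were incubated for 1 h on an Agilent 4 × 180k array of primer-extended double-stranded 36-bp intergenic genomic probes with negative controls. Binding intensity is the highest Masliner-normalised natural-log median intensity across replicate spots of either probe orientation, with bound protein detected by Alexa488 anti-GST antibody at 488 nm.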

Row | Sequence | gcPBM binding intensity (ln)
1 | AATAGTAAAAGATATACACACACCAAAAAATATAAT [CACACA_site5293] | 10.2 ± 0.12
2 | AAAAAAAAATTAAAAACACACATATATATATATATA [CACACA_site1580] | 9.9 ± 0.67
3 | TAAATTTAAAATGACACACACTAAAATTATTTAAGT [CACACA_site4816] | 10.05 ± 0.021
4 | GTACAAATGTTGTGTATATATACACACATACATATA [XGTACX_negctrl_site276] | 10.9 ± 0.46
5 | TTTTCTTACATGAGTGTACACACTTTTTTTCAGAAA [CACACA_site70] | 11.6 ± 0.91
6 | TTATAAATAAAAAATACACACATATATTTATTTATA [CACACA_site6242] | 9.77 ± 0.028
7 | TAAAATTTTTTATTCACACAAATATAGTTATATATA [CACACA_site5348] | 9.81 ± 0.16
8 | TATTTATAATAGTGTACACAATTATAAACTGAATAT [CACACA_site6041] | 11.7 ± 0.89
9 | TTTTTTTTTTTTTGGGGTACATTTTAATTAATATTA [XGTACX_site4866] | 11.4 ± 0.86
10 | GTATTCATGCTAAAGGTGCAATAATTTTTATAATAA [GTGCAC_site9603] | 10.2 ± 0.21
11 | ATGTATATATATATATGTACTAATTAGTAGTTTACG [XGTACX_site6272] | 11.1 ± 0.71
12 | ATAAATACATTAAAATGTACATAAAAATATTACTGG [XGTACX_site1484] | 11.2 ± 0.67
13 | ATTTATTTCAATAAACTTCTTTTCTTTAACAATTAC [CACACA_negctrl_site1222] | 9.845 ± 0.035
14 | ACGGGCGACACATAAGTGCGCAAAAAAAAAAAAATA [GTGCAC_site9688] | 10.4 ± 0.46
15 | CATTATGTTGTAAATACACACATACAGATACATACA [CACACA_site4565] | 10.3 ± 0.16
16 | ATAAATAAATTTATACGTACACATAATATATATATA [XGTACX_site4634] | 11.6 ± 0.89
17 | AAAAAAAAAAAACATACACACATACATACATATATA [CACACA_site8222] | 9.86 ± 0.099
18 | ATAATTCCAAGAATTTCATATATCTGAATTTTAGGT [GTGCAC_negctrl_site283] | 9.61 ± 0.2
19 | GTATATATTTAAACACGTACACAAAACCCAAAAAAT [XGTACX_site8110] | 11.8 ± 0.96
20 | ATTATATTTTTAAGTACACACATATAAATAAATATA [CACACA_site7682] | 11.4 ± 1
21 | AAAAAAAAAAAAAAAAAAAAAAAAAAAAATAAAAAA [CACACA_negctrl_site59] | 11 ± 0.47
22 | ATCTGACAAAAGTGTACACATATATATATATATATA [CACACA_site4814] | 11.7 ± 1.2
23 | TCTTATGATGGAATGTTAAATATTACATTTTGTTTA [TGCATGCA_negctrl_site503] | 9.51 ± 0.22

Row | Sequence | gcPBM binding intensity (ln)
24 | AAAATAAAATAAAATACACACATACATACATACAAA [CACACA_site5366] | 10.01 ± 0.028
25 | TTTTCATTTTTTTTTTTTTTTTTTTTTCTTTTTTTT [CACACA_negctrl_site1312] | 9.52 ± 0.099
26 | ATATATATATCTAATTGTACATATTTTATAAATAAG [XGTACX_site4840] | 11 ± 0.52
27 | ATAAACAGATAAAAGGGTACACACATATATACATGT [XGTACX_site452] | 11.4 ± 0.84
28 | CATATTAAGATGTGTACACATTTTTATTTTTTTTTT [CACACA_site4425] | 11.6 ± 0.93
29 | GACCATATGAATAATGCACACGTTTTAAAATATTAA [CACACA_site5312] | 10.23 ± 0.028
30 | TTAAATGAAAAAATATGTACGTATAATAAGAAATAT [XGTACX_site6619] | 11.6 ± 0.87
31 | TTTTATACATAAATATGTACGTATATATAATGAATT [XGTACX_site1337] | 11.3 ± 0.73
32 | ATATATTTAATTTATGGTACACATAATTTTTTTAGA [XGTACX_site848] | 11.2 ± 0.79
33 | TATAAATAAATGTGTACACACATTAAAATCAAACGT [CACACA_site2340] | 11.7 ± 0.96
34 | AGAAAAAAAAAAAAATGTACAGACTTTTTCTTATAA [XGTACX_site6481] | 11 ± 0.55
35 | ATATATATATATAATGCACACATTATGAATTATGTA [CACACA_site3384] | 9.9 ± 0.42
36 | ATAGTTATTTTATAGCGTACACAATAAATATATAAA [XGTACX_site4445] | 11.7 ± 1.1
37 | CCATTTATTATTTGGGGTACATTTAATTAATATTTT [XGTACX_site5940] | 11.5 ± 1
38 | TCACACCTTTTTGGTTGTACTTAAATTTCTTTTTTT [XGTACX_site6438] | 11.2 ± 0.75
39 | ATGGACTTTTATAGTTGTACATACTATGAGAACTTT [XGTACX_site2800] | 11.7 ± 0.85
40 | GGAAAATGAAAACAAGGTACACATAAGAACAAACAA [XGTACX_site1221] | 11.4 ± 0.87
41 | TATATTTATAAGTGTACACATTATATAAATCCCTAT [CACACA_site6122] | 11.7 ± 1.1
42 | TCTTTTTGTTCGTGTACACACATGAAATTTATAAAA [CACACA_site1619] | 11.8 ± 1.1
43 | ACATATATTTCAAAGTGTACGCACAATTTTTTTTAC [XGTACX_site6166] | 11.7 ± 1
44 | CCCTCAACGAATTTGAGTACACATTTTAAATGATAT [XGTACX_site7763] | 11.7 ± 1.1
45 | AGTTTGATTTTTTCTTATAATATATTATTATATATT [CACACA_negctrl_site376] | 9.975 ± 0.021
46 | TGTCTTTAAATTTCTCAACACACAGTTATAAAAAAT [CACACA_site8930] | 9.94 ± 0.099

Row | Sequence | gcPBM binding intensity (ln)
47 | ATAAAAAAAATAAAAAGTACAAAAAAAAAAAATGGA [XGTACX_site136] | 11.3 ± 0.71
48 | TGTTCTAATATTTGTTGTACATTTACATTTCTCTCT [XGTACX_site2585] | 11.1 ± 0.56
49 | AATATGACGTAGTGGTGTACACACATGGTACCTTTA [XGTACX_site3147] | 11.7 ± 0.83
50 | AAAAAAGAACGCATAGTGCATATCTAAAAGATTTTT | 9.85 ± 0.014
51 | ATAACTTTATTTTCCTGTACACACATTTGACATATT [XGTACX_site7192] | 11.4 ± 0.73
52 | AAAACATATTTTAAAAGTACTTGAAAAAAAATTTTC [XGTACX_site3940] | 11 ± 0.56
53 | ATATATCATCATGTATGTACACACATACATATATTA [XGTACX_site2814] | 11.2 ± 0.74
54 | CCGTATTCAAAAAGGAGTACACAATTATATGTTATA [XGTACX_site641] | 11.7 ± 1
55 | AACCACATGGTGTAATGTACATTACCTTAACAATAA [XGTACX_site3055] | 10.7 ± 0.42
56 | TACACAAAACATAAAAGTACATAATAATAAAGTTAA [XGTACX_site8872] | 11.3 ± 0.6
57 | ATATTTATATTTATGTGTACATATGAAATAATTATT [XGTACX_site7765] | 11.5 ± 0.72
58 | GAAATGTACAAATACGTACACACATATATATATATA [CACACA_site1541] | 11.6 ± 0.99
59 | TATGTTAAAAAAAAATGTACATATGTTTTTGTTAAA [XGTACX_site4754] | 11.2 ± 0.86
60 | ATATATATATATATATGTACTCATATTTTATTATTT [XGTACX_site898] | 11.4 ± 0.94
61 | ATAAAATATAAAAATTGTACGATAATAATAGTAGGA [XGTACX_site8951] | 10.8 ± 0.36
62 | GTTTATGTATTATTATGTACGTATCATAATATATAT [XGTACX_site2385] | 11.5 ± 0.82
63 | ATTAACACATTTAAGTGTACATATATAAATATATAT [XGTACX_site7098] | 11.4 ± 0.83
64 | TAAATATAAGTGTACATACACACTTTACAATCTCAT [CACACA_site3006] | 11.3 ± 0.72
65 | ATATATAACGGGCACACACACATTTACGTATGAATA [CACACA_site1833] | 10.7 ± 0.43
66 | TATGTGAATATAATCACACACAATACGGAAAGAGAC [CACACA_site7311] | 10.7 ± 0.39
67 | ATATATATATTAACAATACACACGTGTATACCTTAT [CACACA_site2217] | 10.38 ± 0.078
68 | ATTTGCTTTTATTTTACACACTTGCTCCTGTTGTAC [CACACA_site1088] | 10.9 ± 0.42
69 | AGTATAACTTTTGCGCGTACACACATTTATCCTCTT [XGTACX_site429] | 11.6 ± 0.72

Row | Sequence | gcPBM binding intensity (ln)
70 | ATATATTTATTTTGTGCACACAACGCAAACCTTTTA [CACACA_site3508] | 10.5 ± 0.27
71 | ATATAATATTACACAAGTACAAAAATTAATACTAAA [XGTACX_site482] | 11.1 ± 0.61
72 | TATACAATATATTTTGGTACACAAACAAAAAAATAT [XGTACX_site2522] | 11.2 ± 0.82
73 | AAGTACATACATAAAACACACACATATATATATATA [CACACA_site8541] | 10.5 ± 0.35
74 | GAAAATAGCTAAAATACACACAATTAAAAATTATTA [CACACA_site3506] | 9.84 ± 0.16
75 | ATCTAAACCTTTTGAGCACACATATATATATATATA [CACACA_site8526] | 10.4 ± 0.3
76 | TACATAAATACATACACACACATATAACCAATGTAG [CACACA_site5243] | 10.3 ± 0.11
77 | AACGATATAGGTACTACACACATTATGTCATCCTAT [CACACA_site7205] | 11.2 ± 0.77
78 | AATACATATGGGTGTACACATTATATATATATATAT [CACACA_site4601] | 11.6 ± 0.89
79 | AGCTCATGCAGGTGTACACAAAAAGAAAAAAAATAA [CACACA_site4828] | 11.7 ± 0.86
80 | AGACATTAATGAAGGTGTACATATATTTGACAGAAT [XGTACX_site655] | 11.6 ± 1
81 | AAAAAATACCAAAGGGGTACTTACACATAATACTTA [XGTACX_site2111] | 11.4 ± 1.1
82 | TTTCGATTATGTTTTTGTACGCAATATATTAATTCT [XGTACX_site3634] | 11.5 ± 1
83 | AGGTGAGCTCAGACTACACACACAAAGAAAAAAATA [CACACA_site8439] | 10.2 ± 0.28
84 | AAGGCATACAATACCTGTACGCAACCTTAAAAAGAA [XGTACX_site6070] | 11.5 ± 0.91
85 | ACATACATACCCCCACGTACGTACCGAAACACCACC [XGTACX_site1982] | 11.5 ± 0.74
86 | AAAGTATAAATAAATACACACATATTTATTTATATA [CACACA_site7375] | 9.96 ± 0.2
87 | AATGTACAAATACGTACACACATATTTATATTTATA [CACACA_site6833] | 11.6 ± 0.99
88 | AAATTTATATATAGTTGTACAAAAATATGTTTCGTA [XGTACX_site4801] | 11.2 ± 0.57
89 | TTTGTCATTTTATTATGTACTCAGCATATAGGGGGG [XGTACX_site505] | 11.7 ± 0.66
